Several values for one entry are separate records, joined by “and”; a condition that tells them apart may be missing. Identical values can stand only once. Results filed as inconclusive are left out. Entries that show only a call come without a potency. Activity calls are given as the source filed them. The call rests on the fitted dose curve; in most records, active means well fitted cell-killing curve with a large enough effect in the repeat runs; inconclusive means weak or mixed curves, or effect the other way; inactive means flat fitted curve, though single readings scatter.
Test: cAMP Responsive Elements (CRE) small molecule antagonists, cell-based qHTS assay: qHTS cell viability counter screen (AID 2060913); further: nearly all actives have a fitted effect of over 40% in size
Settings: CRE-bla HEK293T viability, CellTiter-Glo luminescence, 5 h; series mostly up to 92.4 µM
Outline: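 Cytotoxicity counter screen multiplexed with the CRE-bla antagonist read: HEK293T cells in DMEM with dialyzed FBS and 25 mM HEPES were treated 3 hrs under 0.25 uM final NKH477, then viability measured by CellTiter-Glo luminescence.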
Potency means the concentration at half of the fitted maximal effect.

Compound | Potency
N#Cc1cc(NC(=O)C(=O)O)c(Cl)c(NC(=O)C(=O)O)c1 | inactive
CC1(C)CCC(C)(C)c2cc(NC(=O)c3ccc(C(=O)O)cc3)ccc21 | inactive
COc1ccc2c(c1OC)C(=O)O[C@@H]2[C@H]1c2c(cc3c(c2OC)OCO3)CCN1C | inactive
Cc1cc(NC(=O)C(=O)O)cc(C)c1Oc1ccc(O)c2c1CCC2 | inactive
CC(C)(CO)CO | inactive
Nc1cc(Cl)c(O)c(Cl)c1 | inactive
CC(C(=O)O)c1cccc(Oc2ccccc2)c1 (stereo not given) | inactive
CN(C/C=C/c1ccccc1)Cc1cccc2ccccc12 | 29.8 µM (active)
CC(C)C(=O)OC/C=C/c1ccccc1 | inactive
CC(=O)Nc1ccc(S(=O)(=O)Cl)cc1 | inactive
CC1=C(C(=O)O)N2C(=O)[C@@H](NC(=O)[C@H](N)c3ccccc3)[C@H]2SC1 | inactive
COc1ccc(C(=O)NCc2ccc(OCCN(C)C)cc2)cc1OC | inactive
CC(C)COC(=O)c1ccccc1 | inactive
COc1ccc(Nc2ccc(OC)cc2)cc1 | inactive
NCCc1ccc(O)c(O)c1 | inactive
NC(=O)C1CO1 (stereo not given) | inactive
OC/C=C/c1ccccc1 | inactive
O=C(O)c1ccncc1 | inactive
FC(F)OC(Cl)C(F)(F)F (stereo not given) | inactive
CCOCC(=O)O | inactive

Compound | Potency
C=Cc1ccc(C=C)cc1 | inactive
COc1ccc2c(c1)c(CC(=O)OCC(=O)O)c(C)n2C(=O)c1ccc(Cl)cc1 | inactive
C=CCCCC | inactive
NCCCN(CCO)CCO | inactive
C=Cc1ccc(S(=O)(=O)O)cc1 | inactive
CC/C(=C(\c1ccc(O)cc1)c1ccc(OCCN(C)C)cc1)c1ccccc1 | 68.7 µM (active)
NC(=O)NNc1ccccc1 | inactive
CC1(CN2CCC(n3c(=O)[nH]c4ccccc43)CC2)OCc2ccccc2-n2cccc21 (stereo not given) | inactive
NCCOCCN | inactive
CCOC(=O)C(C#N)=C(c1ccccc1)c1ccccc1 | inactive
CC(=O)Nc1ccc(OCC(O)CNC(C)C)cc1 (stereo not given) | inactive
CC(=O)[C@H]1CC[C@H]2[C@@H]3C=CC4=CC(=O)CC[C@@]4(C)[C@@H]3CC[C@]12C | inactive
CC(C)=CC1CC(C)CCO1 (stereo not given) | inactive
CCCCCCCCCCCC[N+](C)(C)C | 54.3 µM (active) and 61.1 µM (active) and 68.6 µM (active)
CCOCN(C(=O)CS(=O)(=O)O)c1c(C)cccc1CC | inactive
CC(C)[N+](C)(C)CC(O)COc1cccc2ccccc12 (stereo not given) | inactive
Oc1ccccc1-c1nnco1 | inactive
CN1CCCN(C(c2ccccc2)c2ccc(Cl)cc2)CC1 (stereo not given) | inactive
CCCCCCCC/C=C\CCCCCCCC(=O)N(CCO)CCO | inactive
CC/C=C\CCOC(=O)c1ccccc1 | inactive
